Results filed as inconclusive are left out. Activity calls are given as the source filed them.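 Rule for the calls, unless noted: active = RAM network inhibition above 8.4% in each of two replicates, 3 SD over the compound average; inconclusive = above 8.4% inhibition in only one replicate; inactive = 8.4% inhibition or less in each replicate.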
What was measured:
[1] = reduced viability of SK-BR-3 breast cancer cells – cell-based, 24 h, human, pilot screen (AID 572;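 active = viability at or below 10% of carrier control in both of two separate runs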;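 note: compound exposure lasted between 18 and 24 h rather than exactly 24 h; 100% = carrier-treated control wells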); settings: SK-BR-3 viability, CellTiter-Glo luminescence, at 10 µM, stronger effect = lower value
[2] = HUVEC growth inhibition – cell-based, human, primary screen (AID 575;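 active = viability at or below 30% in both replicate assays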;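 note: 100% = median of untreated cell wells with 0.1% DMSO on each plate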); settings: HUVEC proliferation, CellTiter-Glo luminescence, 72 h; at 10 µM; stronger effect = lower value
[3] = H69AR cell proliferation blockers – human, duplicate replicates, primary screen (AID 580;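 active = viability at or under a set limit in both replicates, limit being median viability minus 3 SD, cut at about 48% in these data, passing the limit was not always enough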;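 note: 100% = mean luminescence of untreated wells and 0% = no signal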); settings: H69AR lung tumor cells viability, ATP luminescence, 72 h; at 10 µM; stronger effect = lower value
[4] = MRP1 drug-resistance reversers in H69AR cells – cell-based, doxorubicin co-treatment, pilot screen (AID 601;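 active = viability loss from added drug above about 55%, and viability with drug at most 40%, in both replicates, limit read from the data, passing the limit was not always enough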); settings: CellTiter-Glo, 72 h, at 10 µM; for differential viability (reversal): stronger effect = higher value
[5] = yeast transport mutant growth inhibition pilot in 384-well plates, post-Golgi transport modulator project (AID 636; in the data active = inhibition above about 31%); settings: absorbance 615 nm, about 18 h, stronger effect = higher value
[6] = growth suppression of yeast trafficking mutant, preliminary HTS, modulators of trafficking downstream of Golgi apparatus project, 1536-format plate, OD 615 nm (AID 637; in the data active = inhibition above about 30%); settings: yeast transport mutant growth, absorbance 615 nm, 18 h; stronger effect = higher value
[7] = S. cerevisiae growth inhibition in permissive medium (OD615), pilot counter-assay for S. cerevisiae lifespan shortening project, permissive growth control (AID 705;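 active = growth inhibition above 25% in both replicates, a cutoff set 3 SD above the mean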); settings: OD615, 24 h, at 10 µM, stronger effect = higher value
[8] = S. cerevisiae growth inhibition in restrictive medium, OD615, pilot screen, restrictive growth control, yeast lifespan reduction project (AID 706;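 active = growth inhibition above a set limit, 3 SD over mean compound inhibition, in both replicates, cut at about 43% in these data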;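 note: modified DeaD lifespan yeast strain shifted to restrictive glucose medium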); settings: OD615, 48 h, at 10 µM, stronger effect = higher value
[9] = doxorubicin toxicity protection in MRP-1 cells – H69AR cells, CellTiter-Glo, duplicate, MRP-1 activator project, pilot screen (AID 807;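 active = viability increase at or above a cutoff of the median across tested compounds plus 3 SD, cut at about 8.5% in these data, passing the limit was not always enough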;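 note: compound pretreatment 18-22 h then 72 h combined with doxorubicin; 0% = doxorubicin alone and 100% = vehicle without doxorubicin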); settings: H69AR viability with doxorubicin, CellTiter-Glo luminescence; at 10 µM; stronger effect = higher value
[10] = viability of HCT116 without oncogenic beta-catenin – human colon tumor cells, pilot screen (AID 823;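 active = cell viability at or below a set limit in both duplicate runs, the limit being the all-compound median minus 4 SD, cut at about 23% in these data, passing the limit was not always enough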;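 note: 0% = wells killed by 20 µM Hyamine and 100% = untreated DMSO cell wells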); settings: HCT116 beta-catenin knockout viability, CellTiter-Glo, 60 h; at 10 µM; stronger effect = lower value
[11] = viability of PTEN-null HCT116 cells – cell-based, HCT116 clonal line, CellTiter-Glo, pilot screen (AID 824;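 active = viability at or below 27.92% in each of two runs, the all-compound median minus 4 SD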;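 note: 0% = 20 µM Hyamine control and 100% = vehicle cell control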); settings: HCT116 PTEN-deleted viability, 60 h, at 10 µM, stronger effect = lower value
[12] = RAM pathway blockade in budding yeast – dse1pr::URA3 reporter, 5-FOA selection, pilot screen (AID 869;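 active = inhibition over a set limit, the all-compound mean plus 3 SD, in both replicate runs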;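 note: 0% = DMSO wells with no growth and 100% = 10 µM 1-NA-PP1 with full growth; RAM network block rescues cells from 5-FOA so hits raise OD615 growth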); settings: S. cerevisiae dse1pr::URA3 5-FOA growth, OD615, 2 d; at 10 µM; stronger effect = higher value; strain carries analog-sensitive mutant Cbk1 kinase
[13] = RAM signaling pathway blockade in yeast – S. cerevisiae, Pdr1DBD-CYC8 efflux-inhibited sensitized strain, primary screen (AID 1298);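 note: 0% = DMSO untreated cells without growth and 100% = 10 µM 1-NA-PP1 full growth; higher means more yeast growth rescued from 5-FOA killing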; settings: S. cerevisiae cbk1-as DSE1-URA3 strain, 5-FOA growth OD615, 2 d; at 50 µM; stronger effect = higher value
[14] = H69AR cells + 2 uM doxorubicin, measured here: viability with 2 uM doxorubicin, stronger effect = lower value
[15] = H69AR cells, compound alone cytotoxicity

Row | SMILES | viability [1] | viability [2] | viability [3] | differential viability (reversal) ([4]; H69AR cells + 2 uM doxorubicin) | viability [4, 14] | viability [4, 15] | inhibition [5] | inhibition [6] | growth inhibition [7] | growth inhibition [8] | viability increase [9] | viability [10] | viability [11] | inhibition [12] | RAM network inhibition [13]
1 | OC(CNCCc1ccccc1)c1ccccc1 (stereo not given) | 101% (inactive) | 101% (inactive) | 91.2% (inactive) | 9.8% (inactive) | 81.4% | 91.2% | -5.07% (inactive) | 2.36% (inactive) | -6.34% (inactive) | -6.08% (inactive) | -0.36% (inactive) | 95.4% (inactive) | 94.1% (inactive) | 0.865% (inactive) | 0.66% (inactive)
2 | CC12CN3CCN(CC(C3)C1(O)CN1CCCCC1)C2 (stereo not given) | 119% (inactive) | 95.5% (inactive) | 92.5% (inactive) | 3.25% (inactive) | 89.2% | 92.5% | -8.13% (inactive) | -0.18% (inactive) | -9.73% (inactive) | -6.28% (inactive) | -1.63% (inactive) | 88.3% (inactive) | 85.1% (inactive) | 1.06% (inactive) | 1.07% (inactive)
3 | CCOC(=O)Nc1c(O)ccc2oc(C)c(-c3ccccc3)c12 | 102% (inactive) | 68.7% (inactive) | 99.8% (inactive) | 0.02% (inactive) | 99.8% | 99.8% | 0.26% (inactive) | 15.3% (inactive) | -15.4% (inactive) | -6.34% (inactive) | -2.89% (inactive) | 79.4% (inactive) | 80.9% (inactive) | 1.51% (inactive) | 3.9% (inactive)
4 | O=C(Nc1ccc2c(c1)OCCO2)C1CCN(C(=O)c2ccc(F)cc2)CC1 | 90% (inactive) | 94.9% (inactive) | 92.5% (inactive) | 5.68% (inactive) | 86.8% | 92.5% | -4.53% (inactive) | -4.55% (inactive) | -9.55% (inactive) | -4.03% (inactive) | -3.11% (inactive) | 92.3% (inactive) | 93% (inactive) | 0.685% (inactive) | 6.28% (inactive)
5 | CCCc1cc(=O)oc2cc(C)cc(OC(=O)c3ccco3)c12 | 97% (inactive) | 62.2% (inactive) | 95.8% (inactive) | 9.31% (inactive) | 86.5% | 95.8% | -6.93% (inactive) | -7.82% (inactive) | -7.19% (inactive) | -12.2% (inactive) | -1.16% (inactive) | 96.7% (inactive) | 80.6% (inactive) | 3.94% (inactive) | 4.75% (inactive)
6 | O=C(CSc1nnnn1-c1ccccc1)Nc1ccc(Cl)cc1 | 100% (inactive) | 99.1% (inactive) | 89.7% (inactive) | 6.46% (inactive) | 83.2% | 89.7% | 2.13% (inactive) | 6% (inactive) | -4.88% (inactive) | 4.24% (inactive) | -3.86% (inactive) | 74% (inactive) | 76.8% (inactive) | 3.12% (inactive) | 2.55% (inactive)
7 | Clc1c(CSc2nc3ccccc3o2)nc2sccn12 | 116% (inactive) | 82% (inactive) | 92.9% (inactive) | 13.2% (inactive) | 79.8% | 92.9% | -1.04% (inactive) | 2.95% (inactive) | -13.5% (inactive) | -9.04% (inactive) | -6.43% (inactive) | 77.3% (inactive) | 81% (inactive) | -0.115% (inactive) | -0.26% (inactive)
8 | Cn1c(=O)c2c(nc(CN3CCc4ccccc4C3)n2Cc2cccc(Cl)c2)n(C)c1=O | 95% (inactive) | 45.5% (inactive) | 31.2% (active) | 12.7% (inactive) | 18.5% | 31.2% | -3.2% (inactive) | -1.33% (inactive) | -8.07% (inactive) | -5.74% (inactive) | -7.3% (inactive) | 42.6% (inactive) | 47.6% (inactive) | -0.785% (inactive) | 4.55% (inactive)
9 | CC(C)C(CO)NC(=O)CC(=O)NC(CO)C(C)C (stereo not given) | 93% (inactive) | 101% (inactive) | 103% (inactive) | 21.4% (inactive) | 81.4% | 103% | -4.8% (inactive) | -0.91% (inactive) | -4.75% (inactive) | -1.44% (inactive) | -0.9% (inactive) | 105% (inactive) | 97.3% (inactive) | 2.15% (inactive) | 6.33% (inactive)
10 | Cc1ccc(C)n1-c1ccc(N2CCOCC2)cc1 | 104% (inactive) | 86.4% (inactive) | 77.9% (inactive) | -15.4% (inactive) | 93.4% | 77.9% | -6.35% (inactive) | -3.33% (inactive) | -10.4% (inactive) | -9.78% (inactive) | -7.18% (inactive) | 8.5% (active) | 8.6% (active) | 3.15% (inactive) | 7.34% (inactive)
